In PubChem BioAssay (NCATS):
Results filed as inconclusive are left out. Where a call stands in place of a potency, no number is given. Unmarked numbers belong to inactive results. Calls of active or inactive are those of the source. Calls follow the shape of the dose curve; as a rule, active = well fitted activation curve with a large enough effect; inconclusive = small, poorly fitted or top-dose-only effect; inactive = flat fitted curve, though single readings scatter. *1 amine or outer side, *2 acyl side, *3 side chain or, on linkers, in order; H or OH if unused. Where a SMILES comes first, the peptide text is derived from it. [ ]: non-standard residue; d: D form. X7 = O=C([C@@H](CC(O)CCl)O[*:1])[*:2]; aIle = CC[C@@H](C)[C@H](N)C(=O)O; NMeV = CN[C@H](C(=O)O)C(C)C; NMeA = CN[C@@H](C)C(=O)O; βAla = NCCC(=O)O

Assay: Primary redox qHTS assay for identification of artifact compounds. (AID 1845223)
Conditions: Amplex Red/HRP redox cycling with DTT, fluorescence; series mostly up to 53.8 µM
Description: PI: Alexander Tropsha Ph.D.
UNC Eshelman School of Pharmacy
University of North Carolina, Chapel Hill, North Carolina
Hits from high-throughput screening (HTS) of chemical libraries are often false positives due to their interference with the assay detection technology. In response to this problem, we generated the largest publicly available library of chemical liabilities and developed a free webtool to predict HTS artifacts, both of which are described herein. More specifically, we generated, curated, and integrated HTS datasets for thiol reactivity, redox activity, and luciferase (firefly and nano) activity. Using these curated datasets, we developed and validated several Quantitative Structure-Interference Relationship (QSIR) models to predict nuisance behavior. […] These models were employed for virtual profiling of the National Center for Advancing Translational Science's (NCATS) in-house library, and 256 compounds for each assay were selected for the experimental validation of nuisance behavior. The BA for these external predictions ranged from 58 to 78% for compounds within the applicability domains of the models. […] The models developed in this study, along with aggregation models previously developed by our group (SCAM Detective) were implemented in "Liability Predictor," an online tool which may be used as part of chemical library design or for triaging HTS hits. Both the models and the curated datasets are publicly available at https://liability.mml.unc.edu/.
SEQUENCE No. (e.g., 1, 2, 3, etc.); […] (e.g., Cells, Incubation, Reagent, etc.); VALUE; DESCRIPTION.
1; Reagent; 3 uL; Amplex Red and HRP mixture.
2; Compounds and control; 16 nL; Kalypsis pin tool (Wako USA) equipped with a 1536-well pin head. […]
6; Detection; Fluorescence, ViewLux microplate reader, 525 nm excitation, 598 nm emission.
NOTES (numbers refer to Sequence numbers above)
1. 3 uL of a mixture containing Amplex Red (25 uM final concentration) and horseradish peroxidase (HRP; 250 mU/mL final concentration) in assay buffer (HBSS) was dispensed into all wells of a 1536-well assay plate (solid-bottom black plate; Greiner Bio One, Monroe, NC).
2. A Wako Pin-tool (Wako Automation, Richmond, VA) was used to transfer 16 nL of compounds (consisting of 7-plates in qHTS format, final concentration range 18.3 nM to 114 uM) or control DA3003 (final concentration range 1.22 nM to 40 uM).
3. 15 min. incubation at room temperature protected from light.
4. 1 uL of DTT (prepared fresh; final concentration 250 uM) was dispensed for a final assay volume of 4 uL.
5. Plates were centrifuged (121xg, 15 seconds) and incubated for 30 minutes at room temperature protected from light.
6. Samples were read for fluorescence (Ex/Em = 525(20)/598(25) nm) on a ViewLux CCD imager (PerkinElmer). Data were normalized to DMSO (0% activity) and DA3003 (10 uM final concentration; 100% activity) and the resulting percent inhibition data were fitted to a 4-parameter Hill equation using NCATS in-house software.
For `C#C[C@]1(O)CC[C@H]2[C@@H]3CC[C@H]4Cc5nc6nc7ccccc7n6cc5C[C@]4(C)[C@H]3CC[C@@]21C`, the Potency was “inactive”.
With `OC(CNc1ccccc1)Cn1c2ccc(Br)cc2c2cc(Br)ccc21` (stereo not given) the Potency was “inactive”.
In the case of `O=C(NCCN1CCC2(CC1)C(=O)NCN2c1cccc(F)c1)c1ccc2ccccc2c1`, the Potency is reported as “inactive”.
In the case of `CCc1nn(C)c(C(=O)NCc2ccc(Oc3ccc(C)cc3)cc2)c1Cl`, the Potency is reported as “inactive”.
For `CC[C@@H](C)[C@@H]1NC(=O)[C@@H]2CCCN2C(=O)[C@@H](CC(O)CCl)OC(=O)CCNC(=O)[C@H](C)N(C)C(=O)[C@H](C(C)C)N(C)C1=O` (stereo not given in full) (cyclo([NMeA][βAla][X7]P[aIle][NMeV])), the Potency was “inactive”.
For `COc1ccc2c3c4n(c2c1)[C@@H](C=C(C)C)OOC(C)(C)C[C@@H]4N1C(=O)[C@@H]2CCCN2C(=O)[C@]1(O)[C@H]3OCC=C(C)C`, the Potency was “inactive”.
With `C[C@H]1C/C=C/[C@H]2[C@@H]3O[C@]3(C)[C@@H](C)[C@H]3[C@H](Cc4ccccc4)NC(=O)[C@]32OC(=O)O/C=C/[C@@](C)(O)C1=O` the Potency was “inactive”.
In the case of `C[C@]12CC[C@H](O)CC1=CC[C@@H]1C2CC[C@]2(C)[C@@H](C3=CC(=O)OC3)CC[C@]12O` (stereo not given in full), the Potency is reported as “inactive”.
For `CC12Cc3cn[nH]c3C=C1CCC1C2CCC2(C)C1CCC2(C)O` (stereo not given), the Potency was “inactive”.
In the case of `C[C@]12CC[C@H](OC3OC(CO)C(O)C(O)C3OC3OC(CO)C(O)C(O)C3O)C[C@@H]1CC[C@@H]1C2CC[C@]2(C)[C@@H](C3=CC(=O)OC3)CC[C@]12O` (stereo not given in full), the Potency is reported as “inactive”.
For `C/C=C(\C)C(=O)O[C@@H]1[C@@H](C)[C@]2(O)C3C=C(C)C(=O)[C@@]3(O)CC(CO)=C[C@H]2C2C(C)(C)[C@@]21OC(=O)C(C)CC` (stereo not given in full), the Potency was “inactive”.
In the case of `C=C1[C@@H](C)[C@H]2[C@H](Cc3ccccc3)NC(=O)[C@]23[C@H](OC(C)=O)/C=C/[C@](C)(O)C(=O)[C@@H](C)C/C=C/[C@H]3[C@@H]1O`, the Potency is reported as “inactive”.
With `Cc1ccccc1CN1CCC(N2CCC(n3c(=O)[nH]c4ccccc43)CC2)CC1` the Potency was “inactive”.
In the case of `Oc1ccc2c3c1O[C@H]1c4[nH]c5c(N=C=S)cccc5c4C[C@@]4(O)[C@@H](C2)N(CC2CC2)CC[C@]314`, the Potency is reported as “inactive”.
With `C[C@]12CC[C@H](O[C@@H]3O[C@H](CO)[C@@H](O)[C@H](O)[C@H]3O)CC1=CC[C@@H]1C2CC[C@]2(C)[C@@H](C3=CC(=O)OC3)CC[C@]12O` (stereo not given in full) the Potency was “inactive”.
With `N#Cc1cn([C@@H]2O[C@H](CO)[C@H](O)[C@@H]2O)c2ncnc(N)c12` the Potency was “inactive”.
In the case of `Cc1c(N2C(=O)[C@@H]3[C@H](O)CCN3C2=O)ccc(C#N)c1Cl`, the Potency is reported as “inactive”.
With `CC1=CC(=O)[C@@H](O)[C@@]2(C)C1C[C@H]1OC(=O)[C@H](O)[C@@]3(O)[C@@H](C)[C@@H](O)[C@H](O)C2[C@@]13C` (stereo not given in full) the Potency was “inactive”.
In the case of `CN1C(=O)CN=C(c2ccccc2Cl)c2cc(Cl)ccc21`, the Potency is reported as “inactive”.
For `COc1ccc(C23CCC(=O)C=C2N(C)CC3)cc1OC` (stereo not given), the Potency was “inactive”.
With `CC1=CC2OC3CC(O)[C@](C)([C@@]2(C)C(O)C1=O)[C@]31CO1` (stereo not given in full) the Potency was “inactive”.
In the case of `CC1CCCCCC(=O)c2c(O)cc(O)cc2CC(=O)O1` (stereo not given), the Potency is reported as “inactive”.
In the case of `CN1C2CCC1CC(OC(=O)N1Cc3ccccc3NC1=O)C2` (stereo not given), the Potency is reported as “inactive”.
For `CNC(=O)c1cc(C#N)cc(C)c1NC(=O)c1cc(Br)nn1-c1ncccc1Cl`, the Potency was “inactive”.
With `C[C@]12CC[C@H](O[C@@H]3O[C@H](CO)[C@@H](O)[C@H](O)[C@H]3O)CC1CC[C@@H]1C2CC[C@]2(C)[C@@H](C3=CC(=O)OC3)CC[C@]12O` (stereo not given in full) the Potency was “inactive”.
For `CC[C@@H](C)[C@H]1C(=O)O[C@H](C(C)C)C(=O)N(C)[C@@H](C(C)C)C(=O)O[C@H](C(C)C)C(=O)N(C)[C@@H](C(C)C)C(=O)O[C@H](C(C)C)C(=O)N1C`, the Potency was “inactive”.
For `CN1C(=O)[C@]23CC4C(C)(C)[C@@]5(C[C@@]41CN2CC[C@@]3(C)O)C(=O)Nc1c5ccc2c1OC=CC(C)(C)O2` (stereo not given in full), the Potency was “inactive”.
For `C/C=C1/CN2CC[C@]34C(=Nc5ccccc53)[C@@H]2C[C@@H]1[C@H]4C(=O)OC`, the Potency was “inactive”.
For `CCCN(CCC)CCc1ccc(OC)c(OCCc2ccccc2)c1`, the Potency was “inactive”.
For `C=C(C)[C@@]12O[C@@H]1[C@@]1(C)C(=CC2=O)CC[C@@H](OC(C)=O)[C@@H]1C`, the Potency was “inactive”.
For `CC[C@@H](C)[C@H]1C(=O)O[C@H](C(C)C)C(=O)N(C)[C@@H]([C@@H](C)CC)C(=O)O[C@H](C(C)C)C(=O)N(C)[C@@H]([C@H](C)CC)C(=O)O[C@H](C(C)C)C(=O)N1C`, the Potency was “inactive”.
In the case of `C[C@]12CC[C@H]3[C@@H](CCC4=C/C(=N/OCC(=O)O)CC[C@@]43C)[C@@H]1CC[C@@H]2O`, the Potency is reported as “inactive”.
For `CC(=O)O[C@H]1C[C@]2(O)[C@@H]3CC[C@@H]4C[C@@H](O)CC[C@]4(C)[C@H]3CC[C@]2(C)[C@H]1c1ccc(=O)oc1`, the Potency was “inactive”.
For `N#Cc1ccc(N2CCN(C(=O)COc3ccc4[nH]cc(CCN)c4c3)CC2)cc1`, the Potency was “inactive”.
In the case of `CO[C@H]1C[C@H](O[C@H]2CC[C@@]3(C)C(=CCC4C3CC[C@]3(C)[C@@H](C5=CC(=O)OC5)CC[C@]43O)C2)O[C@@H](C)[C@@H]1O[C@@H]1O[C@H](CO[C@@H]2O[C@H](CO)[C@@H](O)[C@H](O)[C@H]2O)[C@@H](O)[C@H](O)[C@H]1O` (stereo not given in full), the redox activity (% of DA3003) is reported as 8.54% [at 11.5 µM].
With `CO[C@H]1[C@@H](O)[C@@H](C)O[C@@H](O[C@@H]2C=C3C(OC(C)=O)CC4(O)C(CC[C@]5(C)[C@@H](C6=CC(=O)OC6)CC[C@]45O)[C@@]3(C)CC2)[C@@H]1O` (stereo not given in full) the Potency was “inactive”.
For `CCCCN1[C@@H]2CC[C@H]1CC(OC(c1ccc(F)cc1)c1ccc(F)cc1)C2` (stereo not given in full), the Potency was “inactive”.
With `C=CC(C)(C)C12C=C(O)C(=O)N3/C(=C\c4cnc[nH]4)C(=O)NC31N(OC)c1ccccc12` (stereo not given) the Potency was “inactive”.
With `CN1CN(c2ccccc2)C2(CCN(CCCC(=O)c3ccc(F)cc3)CC2)C1=O` the Potency was “inactive”.
For `C=C1CC[C@H]2[C@@H](/C=C(\C)C(=O)[C@@]3(OC(C)=O)C[C@H](C)[C@H](OC(=O)c4ccccc4)[C@@H]3[C@H]1OC(C)=O)C2(C)C`, the Potency was “inactive”.
